# Screening data from PubChem BioAssay.
# Pf Dd2 inh = Plasmodium falciparum Dd2 growth inhibition. P. falciparum Dd2 growth, SYBR Green, 72 h. Potency, µM (highest dose often 28.9 µM), for the others: top-dose activity, negative = inhibition, actives largely listed as inhibitors. actives 4.3% (n = 120,000); active = well fitted inhibition curve with a large enough effect;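 note: plate controls were DMSO vehicle for no effect and reference drug for full effect; nearly all actives have a fitted effect of over 65% in size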
#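 Infected erythrocytes (Dd2, 0.3% parasitemia, 2.5% hematocrit final) are added to compound in RPMI-1640/Albumax II medium, grown 72 h at 37C in low oxygen, then lysed with saponin/Triton-X containing SYBR Green and read by fluorescence.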
# * = called active by the depositor; i = inactive; ! = not confirmed by another sample; [ ] = remark or other dose. This is one part of a sample in which hits are shown more often than they occur. Potency is the fitted concentration of half-maximal effect.
SMILES,Pf Dd2 inh
CCn1nccc1C(=O)N1C[C@@H](Oc2ccccc2)C[C@H]1C(=O)NCCOC,27%
Cc1noc(C)c1-c1cc2cc(CN(C)C)oc2c(-c2ccc([S+](C)(=O)[O-])cc2)n1,8.9µM*
COc1ccc(/C=C/C(=O)Nc2ccc3nc(N4CCCCC4)cc(C)c3c2)cc1OC,4µM*
Cc1noc(C)c1-c1cc2cc(C(C)C)oc2c(NC(C)C)n1,-10%[44.1 µM]
CCCN(CC1CCOC1)C(=O)c1ccc(C(F)(F)F)cc1 (stereo not given),12%[5.79 µM]
COc1ccccc1OCCn1c(-c2ccc(Cl)cc2)nc2ccccc2c1=O,-10%
CCc1cccc(NC(=O)CCn2ccn3nc4c(c3c2=O)CCCC4)c1,i
COC(=O)CC1CCN(C(=O)C[C@H]2NC(=O)c3ccccc3NC2=O)CC1,-10%
COc1cc(C(=O)NCC(c2cccnc2)N2CCc3ccccc3C2)cc(OC)c1OC (stereo not given),-26%
CC(C)Cc1ccc(S(=O)(=O)N2CCCC(Cn3cnc4cccnc43)C2)cc1 (stereo not given),-10%
C=CCNC(=O)[C@@H]1Cc2cn(Cc3cc(C)on3)c3cccc(c23)[C@H](CC(C)C)N1,-24%[44.1 µM]
Cc1nc2c(c(-c3ccc(Cl)cc3)n1)CCN(C(=O)c1ccccc1F)CC2,-15%
CNC(=O)[C@@H]1C[C@H](Oc2cccnc2)CN1C(=O)c1ccc(OC)c(F)c1,-13%
COc1ccc(-c2cc(N3CCC(NC(=O)c4cccc(OC(F)(F)F)c4)C3)n[nH]2)cc1 (stereo not given),-8%
O=C(NCCc1csc2nc(-c3ccc(F)cc3)nn12)c1cccc(C(F)(F)F)c1,49%[5.79 µM]
COc1ccc(C(=O)N2CCC(c3n[nH]c(=O)n3Cc3ccc(F)cc3)CC2)cn1,i
CCOc1ccc(CC(=O)N2C[C@@H](CO)[C@H](c3nc(C)no3)C2)cc1,-8%
COCCOC1CCOC2(CCN(C(=O)c3ccccc3)CC2)C1 (stereo not given),-21%
CCOc1ccccc1NC(=O)N1CC(C)Oc2ccc(Cl)cc21 (stereo not given),15%
Cc1ccc(-c2cn3c(n2)sc2cc(C(=O)NCCCN4CCCCC4)ccc23)cc1,2.5µM*
Cc1ccc(Cl)cc1N1CCN(C(=O)c2ccc3c(c2)N(Cc2ccccc2)CCS3)CC1,8.9µM*
CC1=C[C@@H](CN(C)CCO)[C@H](C(C)C)C[C@H]1Cc1nnc(-c2ccccc2F)o1,13µM*
O=C(NCCCc1ccccn1)c1ccc(C2CCCNC2)cc1 (stereo not given),0%
COCCn1ncc(N2CCC(NC(=O)c3ccc(C)cc3C)CC2)cc1=O,i
CCCCN1CCc2nc(N3CCN(C)CC3)ncc2C1,3%
SMILES,Pf Dd2 inh
O=C(Cn1nc2n(c1=O)CCCCC2)NCc1ccc(F)cc1,27%
COCCN1C(=O)c2ccccc2C(C(=O)Nc2nnc(C)s2)C12CCCCC2 (stereo not given),-16%
CC(C)NC(=O)c1csc(-c2cccc(OC(C)C)c2)n1,i
Cc1ncc2n1C(=O)N(C1CCN(Cc3ccsc3)CC1)C2,-14%[44.1 µM]
CCN(CC)C(=O)C(NC(=O)c1ccc(C)cc1)C1CCN(C(=O)c2cccc(OC)c2)CC1 (stereo not given),4.5µM*
c1ccc(CCc2noc(CN3CCCCC3CCn3cccn3)n2)cc1 (stereo not given),i
Cc1ccncc1-c1c(C)nn2c1N(Cc1ccc(C(=O)O)cc1)CCC2,i
COCc1ccc2c(c1)c(OC(C)(C)C(=O)NC1CCN(C)CC1)nn2CCC(C)C,-22%[44.1 µM]
COCCNC(=O)C(NC(=O)c1cccs1)C1CCN(C(=O)c2cccs2)CC1 (stereo not given),-3%
COC(=O)CC1c2cc(OC)c(OC)cc2CCN1C(=O)Nc1ccc(C)cc1Cl (stereo not given),i
O=C(NCC1CCN(Cc2cccc(F)c2)CC1)c1cc2ccc3cccnc3c2[nH]1,7.1µM*
CCOc1ccc(C(=O)N2CCCN(c3cc(-c4ccc(Cl)cc4)[nH]n3)CC2)cc1OCC,5µM*
COc1cccc(-c2cc3c(=O)n(CCNC(=O)c4cc(Cl)ccc4F)ccn3n2)c1,-11%
COc1ccc(OC)c(S(=O)(=O)N2CCCCCCN(C)C(=O)CC2)c1,-15%
O=C(c1ccco1)N1CCOc2ccc(CN3CCc4ccccc4C3)cc2C1,-19%
COc1ccc(-n2c(=O)c3c(n2Cc2ccccc2)CN(Cc2c(C)noc2C)CC3)cc1,13%
Cc1ccc(CN2CCc3nc(Nc4ccc5c(c4)OCCO5)ncc3C2)cc1,9%
CCC(=O)C1=C(c2cccc(OC)c2)N(C(=O)CC)n2c(nnc2C2CCCCC2)S1,2.8µM*
Cc1cc(-c2nc3ncccc3[nH]2)c(C)[nH]1,28µM*!
O=C(N[C@H]1CCN2C(=O)c3cc(-c4ccc(Cl)cc4)ccc3NC(=O)[C@H]12)c1cccs1,-17%
CCN(CC)Cc1ccc2c(c1)CN(C(=O)c1cncc(Br)c1)CCO2,8.9µM*
CCOC(=O)c1cc(-c2ccc(C)cc2)n(CCC(=O)NCCc2ccc(C)cc2)c1C,i
COCCOC1CCN(C(=O)Cc2cccs2)CC1,30%
O=C1c2[nH]nc(-c3ccc(F)cc3)c2C(c2ccccc2F)N1c1ccccc1 (stereo not given),-28%
CCCCN1C(=O)C(CC(=O)N(C)C)Sc2ncccc21 (stereo not given),-2%
SMILES,Pf Dd2 inh
COc1ccc2cc(C3CN(C(=O)c4cccc(CO)n4)CCO3)ccc2c1 (stereo not given),2%
COc1cccc(-c2ccc3c(N)c(C(=O)Nc4ccccc4C)sc3n2)c1,-9%
CC(C)(C)C(=O)N1CCC2(CC1)OCC(C(=O)NCC1CCCO1)N2C(=O)c1ccc(F)cc1 (stereo not given),0%
Cc1nn(C)cc1CN(C)C(=O)c1cn2ccnc(-c3ccccc3)c2n1,-11%
Clc1cccc(CN2CC[C@H](c3nnc(-c4ccncc4)o3)C2)c1,i
COc1cccc(CNC(=O)Cn2ccn3nc4c(c3c2=O)CCCC4)c1,8%
CC(C)c1nnc(C2CN(C(=O)c3ccc(F)cc3F)CC23CCOCC3)o1 (stereo not given),i
COc1ccccc1N1CCN([C@H]2[C@@H]3OC[C@@H](O3)[C@@H](NCc3ccc(N(C)C)cc3)[C@@H]2O)CC1,-3%
CNC(=O)c1cc[nH]c1C1CCCN(C(=O)C2CC=CCC2)C1 (stereo not given),7%
Cc1noc(C)c1[S+](=O)([O-])N1CCC(c2nn(-c3ccccc3)c(=O)[nH]2)CC1,-17%
COCc1noc([C@@H]2CN(C(=O)CCC(C)C)C[C@H]2CO)n1,2%
COc1ccc(NC(=O)c2cc3c(=O)n(C)c4ccccc4c3s2)cc1Cl,4%
CCCS(=O)(=O)NCC(=O)N1CCCCCNC(=O)CC1c1ccccc1 (stereo not given),36%
Cc1ccsc1C(=O)N1CCc2n[nH]c(=O)n2CC1,9%
COCCN1C(=O)c2ccccc2C(C(=O)NCCc2ccccc2)C12CCCC2 (stereo not given),-20%
Nc1ccsc1C(=O)N1CCC2(CCC(=O)N(CC3CCCO3)C2)CC1 (stereo not given),-12%
O=C(Cn1cccc1-c1nc(-c2ccc(F)cc2)no1)Nc1ccc(F)c(F)c1,i
COc1ccc(CNC(=O)NCC23CCCC=C2NC(=O)CC3)cc1 (stereo not given),2%
Cc1ncc2c(N3CC4CCC(C3)N4CC(F)(F)F)nc3ccccc3n12,5µM*
COCCNC(=O)CC[C@]12CC[C@](C)(O)C[C@H]1C(C)(C)C[C@@H]2NC(=O)Cc1cccs1,-6%
